Screening data as filed in PubChem BioAssay.
In the library only some 2.1% were active in any assay of this set; here they are far more common.
Abeta rescue = restores growth of yeast expressing A-beta42 peptide; yeast expressing A-beta42, growth rescue, OD600, 48 h; response scale: 0% DMSO, 100% iron-clioquinol control; Potency, µM (series often up to 46.1 µM), usual class: activators; 0.063% of 410,000 active; AID 1347071; note: nearly all actives have a fitted effect of over 55% in size
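Growth rescue measured by 600 nm absorbance after 48 h yeast culture at 30 C with compound. Values normalized between DMSO and an equimolar ferric chloride plus clioquinol control.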
aSyn rescue = rescues yeast growth from alpha-synuclein toxicity; Yeast expressing alpha-synuclein, growth rescue, BacTiter-Glo, 24 h; Potency, µM (doses to about 46.1 µM), actives largely listed as activators; 0.14% of 370,000 active; note: nearly all actives have a fitted effect of over 65% in size
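Galactose-induced alpha-syn yeast (OD600=0.02, raffinose-pregrown) + pinned cpd, 24 hr, 30 deg C; growth by BacTiter-Glo luminescence. Growth restoration scores as activation.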
TDP-43 yeast inh = inhibitors of TDP-43 toxicity in yeast; AID 652104; TDP-43 expressing yeast growth rescue, BacTiter-Glo, 24 h; Potency, µM (series often up to 46.1 µM), usual class: activators; 1.8% of 410,000 active; note: nearly all actives have a fitted effect of over 50% in size
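Cell-based yeast growth screen: TDP-43 expression induced in galactose, inoculum OD600=0.02 after raffinose pregrowth to mid-log. Read-out BacTiter-Glo luminescence at 24 hr, 30 deg C; inhibition of toxicity seen as signal increase.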
FUS yeast rescue = FUS proteinopathy suppression in yeast | Potency, µM (highest dose often 76.6 µM), actives largely listed as activators | 0.24% of 390,000 active | S. cerevisiae FUS-expressing, growth rescue, OD600, 24 h; note: nearly all actives have a fitted effect of over 55% in size
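Steps: raffinose overnight preculture; dilution to OD 0.005 in 2% galactose minimal medium; compound addition (concentration series); 24hr at 30C, 99% humidity; absorbance read at 600 nm.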
Numbers stand for hits; - = inactive; ? = inconclusive; . = no result given. Calls come from the whole dose curve; as a rule, active = well fitted curve in the direction sought with a large enough effect; inconclusive = small, poorly fitted or top-dose-only effect, or another doubt; inactive = no such curve, though single readings can be large; an effect the other way counts as inactive or inconclusive.

SMILES	Abeta rescue	aSyn rescue	TDP-43 yeast inh	FUS yeast rescue
Cc1ccc(S(=O)(=O)Nc2ccc3ccccc3c2)cc1	-	?	-	.
N#C/C(=C\c1ccc([N+](=O)[O-])cc1)c1ccccn1	-	-	12.6µM	-
O=C(O)c1ccc(N/N=C/c2ccc(C(F)(F)F)cc2)cc1	-	-	-	-
CCC(=O)N1CCc2cc(Br)cc(S(=O)(=O)CCC(=O)NCc3ccc(F)cc3)c21	-	.	-	-
COc1ccc(Nc2nc(Nc3ccc(OC)cc3OC)nc(N3CCOCC3)n2)c(OC)c1	-	.	-	-
CN(C)C(=O)COc1ccccc1C(=O)OCC(=O)Nc1ccc(Oc2ccc(Br)cc2)cc1	.	-	.	.
NNC(=S)Nc1ccc(OC(F)(F)F)cc1	11.2µM	-	-	-
O=[N+]([O-])/C=C/c1cn(Cc2ccc(F)cc2)c2ccccc12	-	-	13µM	-
COc1ccc(OCCn2c(C(C)Oc3ccccc3)nc3ccccc32)cc1 (stereo not drawn)	?	.	20µM	-
COc1ccc2sc(N(Cc3cccnc3)C(=O)C3CCCCC3)nc2c1	-	.	?	?
O=C1c2cccnc2C(=O)N1Cc1ccccc1	-	-	-	-
Clc1ccccc1C1=CC(c2ccco2)n2ncnc2N1 (stereo not drawn)	-	-	14µM	-
Nc1ccc2nc(SCC(=O)c3ccccc3)sc2c1	-	-	?	-
CCOc1ccc(C2Nc3c(C)cccc3-c3cc(C)nn32)cc1 (stereo not drawn)	?	.	11.2µM	-
O=C(Cc1ccc(Cl)cc1)NNC(=S)NC(=O)c1cccs1	?	-	28.2µM	-
C[n+]1ccc(/C=C/c2cc[n+](C)c3ccccc23)c2ccccc21	.	-	.	.
CC(C(=O)Nc1ccc(F)c(Cl)c1)N1Cc2ccccc2C1=O (stereo not drawn)	-	.	-	-
C/C(=N/NC(=O)c1cc2ccccc2cc1O)C1C(=O)c2ccccc2C1=O	-	-	-	7.1µM
Cc1ccc(S(=O)(=O)NCCC(=O)OCc2ccc([N+](=O)[O-])cc2)cc1C	-	-	20µM	-
CCC(Nc1ccc(-c2nc(-c3cccnc3)no2)cc1[N+](=O)[O-])c1ccccc1 (stereo not drawn)	-	.	-	-
O=C1CSC2(C(=O)N(Cc3cccc(F)c3)c3ccccc32)N1c1cccc(C(F)(F)F)c1 (stereo not drawn)	-	?	22µM	-
O=C(/C=C/c1ccccc1)N1CCC(c2ccccc2)C1 (stereo not drawn)	-	-	11µM	.
CCC(=C(c1ccc(OC)cc1)c1ccc(OC)cc1)c1cn(CC(O)CN(CCO)CCO)c2ccccc12 (stereo not drawn)	-	-	-	28µM
COCCOC(=O)c1c(-c2ccccc2)c(-c2ccccc2)nn(C)c1=O	-	.	-	-
O=C1CCCCCN1Sc1ccccc1	?	-	16µM	-
SMILES	Abeta rescue	aSyn rescue	TDP-43 yeast inh	FUS yeast rescue
Cc1cc(C(=O)N2CCN(Cc3ccccc3)CC2)ccc1[N+](=O)[O-]	-	-	-	-
CN(C(=O)COC(=O)c1ccccc1Nc1ccccc1)c1c(N)n(Cc2ccccc2)c(=O)[nH]c1=O	-	-	-	35.5µM
CC(=O)c1cc(C(=O)c2ccccc2)sc1Nc1ccccc1	-	-	35µM	-
O=C(NCc1cccs1)c1cccc2c(-c3ccc(F)c(F)c3)coc12	-	-	?	-
COCCNc1nc(Oc2cccc(NC(C)=O)c2)c2sc(-c3ccccc3)cc2n1	-	-	-	-
Cc1sc2ccccc2[n+]1C	.	-	.	.
Cc1ccc(NC(=O)C2CCCN2S(=O)(=O)c2ccc3c(c2)CCCC(=O)N3)cc1C (stereo not drawn)	-	.	-	-
C/C(=C\c1ccccc1)C(=O)Nc1nccs1	-	-	11.2µM	-
COc1ccc(C)cc1NC(=O)COC(=O)c1ccc([N+](=O)[O-])o1	-	-	11µM	-
O=C(NCc1ccccc1Br)c1ccc2c(c1)OCCO2	-	-	11µM	-
CC(=O)c1sc(Nc2ccc(Oc3ccccc3)cc2)nc1C	-	-	35.5µM	-
COC(=O)c1cc(-c2ccc(F)c(Cl)c2)c(=O)n2c1CCC2	.	.	.	-
